Measurements from PubChem BioAssay AID687038 (Broad Institute, 2013).
Activity calls are given as the source filed them.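 How the source made its calls: active means curve showing a falling signal whose half-maximal concentration is at most twice the top valid dose; inconclusive means flat curve with a moderate drop, or an unreliable fit; inactive means the rest.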

Experiment: endogenous miR-21 quantity in Huh7 cells – cell-based, RT-qPCR, dry powder, selectivity assay for miR-122 inhibitor project, dose response (AID 687038)
Conditions: Huh7 miR-21 levels, qRT-PCR, 48 h; series mostly up to 35 µM

outcome, inactive:
Cc1cccc(NC(=O)Nc2ccc3c(c2)C(=O)N(C)[C@@H]2CC[C@@H](CC(=O)NCc4ccccc4Cl)O[C@H]2CO3)c1
COCC(=O)N(C)C[C@H]1Oc2cc(-c3ccc(C#N)cc3)ccc2S(=O)(=O)N([C@@H](C)CO)C[C@H]1C
COCC(=O)N(C)C[C@H]1Oc2cc(-c3ccccc3F)ccc2S(=O)(=O)N([C@H](C)CO)C[C@H]1C
Cc1cc(C(C)(C)C)cc(S(=O)(=O)NCCc2ccncc2)c1C
CN1C(=O)c2cc(NC(=O)c3cccc(F)c3)ccc2OC[C@@H]2O[C@H](CC(=O)O)CC[C@H]21
C[C@H]1CN([C@@H](C)CO)S(=O)(=O)c2ccc(C#Cc3ccncc3)cc2O[C@@H]1CN(C)C(=O)C1CCOCC1
CCn1cc(C(=O)O)c(=O)c2cc(F)c(N3CCNCC3)nc21
COCC(=O)N(C)C[C@H]1Oc2cc(C#Cc3cccnc3)ccc2S(=O)(=O)N([C@@H](C)CO)C[C@H]1C
C[C@H](CO)N1C[C@H](C)[C@@H](CN(C)C(=O)C2CCOCC2)Oc2cc(C#Cc3ccncc3)ccc2S1(=O)=O
CN(CC(=O)Nc1cccc(Cl)c1)S(=O)(=O)c1ccc2c(c1)n(C)c(=O)c(=O)n2C
CN1C(=O)c2cc(NC(=O)c3cccc(F)c3)ccc2OC[C@H]2O[C@H](CC(=O)O)CC[C@H]21
C[C@H]1CN([C@@H](C)CO)C(=O)c2cc(-c3ccc(C#N)cc3)cnc2O[C@H]1CN(C)Cc1cncnc1
O=C(c1ccc(CNc2c(NC3CCCCC3)c(=O)c2=O)cc1)N1CCc2ccccc21
O=C(NCc1ccccc1Cl)c1ccc(CNc2c(NC3CCCCC3)c(=O)c2=O)cc1
O=S(=O)(NCCc1ccncc1)c1ccccc1
CCOC(=O)N1CCC(NC(=O)c2ccc3c(c2)sc2nc(-c4ccccc4)cn23)CC1
COCC(=O)N(C)C[C@@H]1Oc2ncc(-c3ccc(C#N)cc3)cc2C(=O)N([C@@H](C)CO)C[C@@H]1C
OCc1ccc(-c2nn(Cc3ccccc3)c3ccccc23)o1
CCN(CC)C(=O)c1cccc(NC(=O)c2ccc(Cl)cc2Cl)c1
C[C@@H]1CN([C@@H](C)CO)S(=O)(=O)c2ccc(C#Cc3ccncc3)cc2O[C@@H]1CN(C)C(=O)C1CCOCC1
CCCCN(CCCC)C(=O)CN(C)S(=O)(=O)c1ccc2c(c1)n(C)c(=O)c(=O)n2C
Cc1cccc(NC(=O)Nc2ccc3c(c2)C(=O)N(C)[C@@H]2CC[C@H](CC(=O)NCc4ccccc4Cl)O[C@H]2CO3)c1
CN1C(=O)c2cc(NC(=O)c3cccc(F)c3)ccc2OC[C@H]2O[C@@H](CC(=O)O)CC[C@@H]21
C[C@@H]1CN([C@H](C)CO)S(=O)(=O)c2ccc(/C=C/c3ccccc3)cc2O[C@@H]1CN(C)C(=O)c1cccnc1
CO[C@@H]1CN(C)C(=O)c2cc(NC(=O)c3cccc(Oc4ccccc4)c3)ccc2OC[C@H](C)NC[C@@H]1C
CN1C(=O)c2cc(NC(=O)c3cccc(F)c3)ccc2OC[C@@H]2O[C@@H](CC(=O)O)CC[C@@H]21
C[C@@H]1CN([C@H](C)CO)S(=O)(=O)c2ccc(C#Cc3ccncc3)cc2O[C@H]1CN(C)C(=O)C1CCOCC1
O=C(NCCC1=CCCCC1)c1ccc2c(c1)sc1nc(-c3ccccc3)cn12
O=C(CN=C1NS(=O)(=O)c2ccccc21)Nc1ccccc1N1CCCCCC1
COc1cccc(-c2ccc3c(c2)O[C@H](CN(C)C(=O)C2CCOCC2)[C@H](C)CN([C@@H](C)CO)S3(=O)=O)c1
Cc1cc(C(C)(C)C)cc(S(=O)(=O)N2CCOCC2)c1C
CN(C)CCCOc1nn(Cc2ccccc2)c2ccccc12
